Experimental data from PubChem BioAssay (NCI).
About 83,000 compounds went through this panel and 20% of them were active in at least one assay; those are over-represented in the sample as a whole.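 Activity criterion: percent growth below 10, measured after cells in 96-well plates were exposed to a single compound concentration for 48 hours.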 A number with no mark means an inactive call. Calls of active or inactive are those of the source.

Columns and labels:
Assay in all cases: NCI-60 one-dose screen, 48 h (100 = growth as untreated, 0 = no growth, -100 = all killed)
Conditions in all cases: 10 µM unless noted
SK-MEL-2 melanoma = tested on: SK-MEL-2 melanoma
EKVX NSCLC = tested on: EKVX NSCLC
SN12C renal = tested on: SN12C renal
UO-31 renal = tested on: UO-31 renal
TK-10 renal = tested on: TK-10 renal
ACHN renal = tested on: ACHN renal
CAKI-1 renal = tested on: CAKI-1 renal
CCRF-CEM leukemia = tested on: CCRF-CEM leukemia
MOLT-4 leukemia = tested on: MOLT-4 leukemia
RPMI-8226 leukemia = tested on: RPMI-8226 leukemia
OVCAR-8 ovarian = tested on: OVCAR-8 ovarian
OVCAR-5 ovarian = tested on: OVCAR-5 ovarian
OVCAR-4 ovarian = tested on: OVCAR-4 ovarian
SK-OV-3 ovarian = tested on: SK-OV-3 ovarian
IGROV1 ovarian = tested on: IGROV1 ovarian
OVCAR-3 ovarian = tested on: OVCAR-3 ovarian
HS 578T breast = tested on: HS 578T breast
NCI/ADR-RES ovarian = tested on: NCI/ADR-RES ovarian
SR leukemia = tested on: SR leukemia
A498 renal = tested on: A498 renal

| Compound | growth (SK-MEL-2 melanoma) | growth (EKVX NSCLC) | growth (SN12C renal) | growth (UO-31 renal) | growth (TK-10 renal) | growth (ACHN renal) | growth (CAKI-1 renal) | growth (CCRF-CEM leukemia) | growth (MOLT-4 leukemia) | growth (RPMI-8226 leukemia) | growth (OVCAR-8 ovarian) | growth (OVCAR-5 ovarian) | growth (OVCAR-4 ovarian) | growth (SK-OV-3 ovarian) | growth (IGROV1 ovarian) | growth (OVCAR-3 ovarian) | growth (HS 578T breast) | growth (NCI/ADR-RES ovarian) | growth (SR leukemia) | growth (A498 renal) |
| --- | --- | --- | --- | --- | --- | --- | --- | --- | --- | --- | --- | --- | --- | --- | --- | --- | --- | --- | --- | --- |
| CCNCC(C)(C)O | 107% | 99.6% | 101% | 83.6% | 108% | 110% | 99.1% | 106% | 99.2% | 107% | 106% | 100% | 98.7% | 110% | 112% | 117% | 113% | 102% | – | – |
| Cc1cc(Cl)cc(Cc2cc(Cl)cc(C)c2O)c1O | -18.1% (active) | 53.9% | 2.59% (active) | 7.78% (active) | 34.6% | 7.14% (active) | 3.84% (active) | 5.51% (active) | -15.1% (active) | -22.8% (active) | – | 69% | 22.2% | 51.5% | 33.1% | -2.69% (active) | 4.77% (active) | -10.7% (active) | 1.17% (active) | – |
| Cc1cc(C(=O)NN)c(C#N)c(=O)[nH]1 | 100% | 109% | 88.4% | – | 115% | 105% | 96.8% | 95.9% | 111% | 91.2% | 100% | 106% | 107% | – | – | 112% | 121% | 99.1% | 116% | 95.7% |
| CC1=CC(=Nc2ccc(N(C)C)cc2)C=C(C)C1=O | 110% | 93% | 97.3% | – | 133% | 77.3% | 91.2% | 76.1% | 87.6% | – | 88.9% | 108% | 45.2% | 97.1% | 96.1% | 60% | 90.8% | 83.2% | 88.1% | 76.8% |
| O=C(c1cccc(C(=O)c2ccc3c4c(cccc24)C(=O)N(c2ccccc2)C3=O)c1)c1ccc2c3c(cccc13)C(=O)N(c1ccccc1)C2=O | 111% | 104% | 92.4% | – | 115% | 102% | 100% | 89.9% | 90.9% | 72.4% | 88.8% | 111% | 77.4% | 102% | 104% | 98.8% | 97.6% | 96.9% | 57.4% | 86.7% |
| OC(CCN1CCCCC1)(c1ccccc1)c1ccccc1 | 110% | 98.9% | 108% | 75.4% | 113% | – | 92.6% | 103% | 102% | 100% | 99% | – | 99.8% | 112% | 106% | 112% | – | 100% | 104% | 100% |
| Oc1ccc2ccccc2c1CN1CCOCC1 | 103% | 113% | 107% | – | 123% | 103% | 94.6% | 95.3% | – | 97.5% | 105% | 113% | 108% | 104% | 106% | 120% | 112% | 113% | – | 112% |
| CC(=O)/C(C)=N\OC(=O)Nc1ccccc1 | 107% | 95.6% | 107% | – | 97.5% | 101% | 97.8% | – | 90.4% | 102% | – | – | 97.7% | 90.3% | 103% | 104% | 107% | 101% | 106% | 101% |
| Nc1nnc2cc(F)ccc2n1 | 112% | 96.9% | 89.1% | 85% | 126% | 99.4% | – | 107% | 102% | 102% | 110% | 97.9% | 115% | 91.6% | 102% | 96.2% | 97.2% | 103% | – | 105% |
